Compound activity deposited in PubChem BioAssay by Buhrlage Lab, Dana-Farber Cancer Institute and Novartis Institutes for BioMedical Research (Cambridge, Mass).
Sampled rows, rich in hits. Any-hit rate of the full collection: about 3.4%.
USP28 inh: human USP28 deubiquitinase inhibition. Q96RU2. purified USP28, Ub-rhodamine cleavage fluorescence, 30 min. inhibition, % at 25 µM. actives 3% (n = 47,000). AID 1645857
OTUD3 inh: human OTUD3 deubiquitinase inhibition. purified OTUD3, Ub-rhodamine fluorescence, 2 h. inhibition, % at 25 µM. actives 0.7% (n = 47,000)
Target sequence (Q5T2D3 whole entry, looked up): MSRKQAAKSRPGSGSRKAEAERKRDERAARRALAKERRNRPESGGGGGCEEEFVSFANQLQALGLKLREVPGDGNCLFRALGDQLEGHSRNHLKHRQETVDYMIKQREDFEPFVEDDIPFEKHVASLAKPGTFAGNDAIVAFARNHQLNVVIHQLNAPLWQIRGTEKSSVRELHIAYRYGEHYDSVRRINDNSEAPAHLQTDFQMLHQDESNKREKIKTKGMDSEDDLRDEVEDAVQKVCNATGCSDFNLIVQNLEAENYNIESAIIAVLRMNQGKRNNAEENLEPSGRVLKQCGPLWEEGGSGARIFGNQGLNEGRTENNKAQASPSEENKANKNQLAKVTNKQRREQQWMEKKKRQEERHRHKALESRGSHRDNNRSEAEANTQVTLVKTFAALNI
Large screens that a line does not name were inactive. Cut-off read from the data, not from the text of the source: active = inhibition above about 30%; inactive = the rest.

Cc1ccc(C)c(Cn2nnc3c(=O)[nH]c(C4CCN(S(=O)(=O)c5ccc(S(=O)(=O)NC6CCCC6)cc5)CC4)nc32)c1	none
CCn1c(COc2ccc3c(c2)OCO3)nnc1SCc1ccc([N+](=O)[O-])cc1	none
CNC(=O)C1(c2ccccc2)Cc2ccccc2C1	none
O=C(NCCn1cc(SCC(=O)N2CCOCC2)c2ccccc21)c1cccc(C(F)(F)F)c1	none
Cc1cccc(OCc2nc(-c3ccnc(N4CCCC4)c3)no2)c1	USP28 inh 32.0
CCc1ccccc1NC(=O)N1CC(C(=O)NC)C2(CCCC2)C1 (stereo unspecified)	none
CCc1nnc(-c2ccc3ccn(CC(=O)N4CCN(c5ccccn5)CC4)c3c2)o1	USP28 inh 31, OTUD3 inh 83
COc1ccc(-c2ocnc2C(=O)NCc2ccc(F)cc2)cc1	USP28 inh 54.8
CCN(Cc1ccccc1)S(=O)(=O)c1ccc(C(=O)Nc2sccc2C(N)=O)cc1	none (no result: USP28 inh)
CC(C)OCCCn1c(=O)c2ccccc2n2c(CCC(=O)NCc3ccccn3)nnc12	none
O=c1[nH]c2ccc(NCc3cccc(OCc4ccc(F)cc4)c3)cc2[nH]1	none
Oc1cc(OCc2cccc(C(F)(F)F)c2)ccc1-c1ccn[nH]1	USP28 inh 81.2
O=C(c1ccc(-c2cncnc2)nc1)N1CCN(c2ccc(F)cc2)CC1	none
O=C(O)c1ccccc1C(=O)Nc1ccc(SC(C(=O)Nc2ccccc2Cl)c2ccccc2)cc1 (stereo unspecified)	none
Cc1ccccc1C(=O)Nc1ccc2c(c1)Sc1ncccc1C(=O)N2C	none
COc1ccc(S(=O)(=O)c2cnc3cc(OC)c(OC)cc3c2Nc2ccc(F)cc2)cc1	none
Cc1cc(CN2C(=O)NC(C)(c3cccc4ccccc34)C2=O)on1 (stereo unspecified)	none
CCc1cc(=O)n(CC(=O)Nc2cc(C)ccc2OC)c(N2CCOCC2)n1	OTUD3 inh 37
O=C(c1ccccc1)N1CCCC1c1nnn2cc(C3CC3)ccc12 (stereo unspecified)	none
CCc1nc(N2CCCC2=O)sc1C(=O)Nc1cccc(C)c1	USP28 inh 49
COc1ccccc1NS(=O)(=O)c1c[nH]c2ccc([N+](=O)[O-])cc12	none
O=S(=O)(c1ccc2c(c1)OCCO2)N(Cc1ccccc1)Cc1nnc(-c2ccccc2)o1	none
Cc1ccc(Cn2nnc3c(=O)[nH]c(C4CCN(S(=O)(=O)c5ccc(S(=O)(=O)NC6CCCCC6)cc5)CC4)nc32)cc1	none
COc1cccc(C(=O)Nc2nc(-c3nnn(-c4ccc(C)c(F)c4)c3C)ns2)c1	USP28 inh 64.3
O=c1[nH]c(=O)c2c(-c3ccc(Cl)cc3)ccnc2[nH]1	none
COc1ccc(N(CC(=O)Nc2ccc(OC)c(OC)c2)S(=O)(=O)c2c(C)nn(C)c2C)cc1	none
Cc1cc(C)c(NC(=O)COC(=O)C(c2ccccc2)c2ccccc2)c(C)c1	none
N#Cc1cccc(C(=O)Nc2ccc([C@H]3OCC(=O)N[C@@H]3CO)cc2)c1	none
Cc1ccc(C)c(NC(=O)Cn2cc(C(=O)C3CC3)c3ccccc32)c1	USP28 inh 57.0
Cc1cccc(NC(=O)c2cc(-c3ccc(C)c(C)c3O)n[nH]2)c1	none
O=C1COC[C@H]([C@H](O)c2ccc(NC(=O)c3ccc(F)c(Cl)c3)cc2)N1	none
Cc1ccc(Cc2nc(-c3ccc(=O)[nH]c3)no2)cc1	USP28 inh 91.2
Cn1cc(-c2cnc(-c3cccc(F)c3)nc2)cc1C(=O)NCc1cccnc1	none
O=C(OCc1cnc(Cl)s1)c1ccc([N+](=O)[O-])cc1	USP28 inh 40.5
Cc1nc(-c2ccc3c(c2)nnn3CCN2CCOCC2)no1	OTUD3 inh 40.8
O=c1ccc(-c2noc(CCc3c[nH]c4ccccc34)n2)c[nH]1	USP28 inh 42.4
O=C(CN1CCCCC1)Nc1nnc(-c2ccc([N+](=O)[O-])cc2)s1	USP28 inh 35.1, OTUD3 inh 40.1
O=C(Nc1ccc2c(c1)nc1n2CCCCC1)C1c2ccccc2Oc2ccccc21	none
CC(=O)c1sc(NC(=O)COc2ccc(N(C)S(=O)(=O)c3ccc(C)cc3)cc2)nc1C	none
CCc1ccc(NC(=O)c2nnn(-c3cccc(C)c3)c2C)cc1	USP28 inh 40.6
COc1cccc(NC(=O)CCc2nnc3n(CCCOC(C)C)c(=O)c4ccccc4n23)c1	USP28 inh 69.9, OTUD3 inh 36.6
CCOc1ccccc1NC(=O)Cn1c(=O)n(CCCC(=O)N2CCc3ccccc3C2)c(=O)c2ccccc21	none
Cc1nc(N2CCCC2)ncc1C(=O)Nc1ccc(F)c(F)c1	none
N=C1/C(=C/c2cn(Cc3ccccc3F)c3ccccc23)C(=O)N=C2SC(C(F)(F)F)=NN12	none
O=C(Cc1ccccc1)NCc1nc(-c2cccc(-c3ccn[nH]3)c2)no1	none
O=C(NC1CC1)N1CCC2(CCC(N3CCOCC3)c3ccccc32)CC1 (stereo unspecified)	none
O=C(O)CCSc1nnc(COc2ccc(Br)cc2)n1Cc1ccccc1	none
Cc1nc(CC(=O)Nc2ccccc2Cl)sc1C(=O)NC1CC1	none
O=S(=O)(c1ccc(Cl)cc1)c1cnc2ccccc2c1N1CCCCCC1	none
